For ten compounds, growth results are on record in PubChem BioAssay (NCI).

Structures are written as SMILES. The panel holds about 83,000 compounds, 20% with a hit somewhere; the sample as a whole holds those more often.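 Single-concentration screen, 48 h exposure, 96-well plates. Endpoint: percent growth. Below 10 = active.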 Values without a mark were called inactive. The source made the active and inactive calls.

This assay deals with HL-60(TB) leukemia. As to the kind of experiment: NCI-60 one-dose screen, 48 h (100 = growth as untreated, 0 = no growth, -100 = all killed). The note with it: 10 µM unless noted.
On to `N#Cc1c(-c2ccco2)nc2c(c(-c3ccccc3)nn2-c2ccccc2)c1-c1ccc(O)cc1`, for which the growth was 22.9%.

On to `O=C(c1ccncc1)N1N=C(c2ccc(Cl)cc2)C[C@H]1c1cn(-c2ccccc2)nc1-c1ccccc1`, for which the growth is 107%.

For the compound `NS(=O)(=O)c1ccc(-n2ncc3c(=O)[nH]c(CN4CCN(c5cc6c(cc5F)c(=O)c(C(=O)O)cn6C5CC5)CC4)nc32)cc1`, the growth is 98%.

In the case of `NC(CSC(c1ccccc1)(c1ccccc1)c1ccc(Cl)cc1)C(=O)O` (stereo not given), the growth was -40.5% (active).

`O=C(O)c1ccccc1C(=O)Nc1ccc(Cl)cc1`: the growth is 55%.

As for `Clc1nc2ccccc2nc1CI`, the growth was 93.8%.

For the compound `O=C(N/N=C/c1cc(Cl)ccc1O)c1ccccc1Nc1ccnc(C(F)(F)F)c1`, the growth is 39.3%.

As to `O=C1CC(C(F)(F)F)Cc2nc3ccc(Br)cc3cc21` (stereo not given), the growth was 89.8%.

As for `CCN1CCN(C(=O)[C@@]2(C)CC[C@]3(C)CC[C@]4(C)C(=CC(=O)[C@@H]5[C@@]6(C)CC[C@H](OCCC#N)C(C)(C)[C@@H]6CC[C@]54C)[C@@H]3C2)CC1`, the growth is 90.3%.

Consider `COc1cc2cc(NCc3ccc(F)cc3)nc(C)c2cc1OC`, for which the growth is 31.7%.
